Eleven compounds from PubChem BioAssay (NCATS) can be followed below.

Results filed as inconclusive are left out. The source made the active and inactive calls. The call rests on the fitted dose curve; in most records, active means well fitted activation curve with a large enough effect in the signal ratio, with a control signal flat (not every such curve was filed as active); inconclusive means small, poorly fitted or top-dose-only effect, or effect the other way, or a change in a side signal; inactive means flat fitted curve, though single readings scatter; the % refers to the signal ratio.

The nature of the experiment: qHTS Assay for Identification of Small Molecule Agonists for Hypoxia Response Element Signaling Pathway (AID 914). Further: % of control where 0% means no effect. As to conditions: ME-180 (cervical carcinoma) HRE-bla reporter, beta-lactamase ratio, CoCl2, 17 h; active compounds read high. A digest of the protocol: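 HRE-bla ME-180 cells with beta-lactamase reporter under hypoxia response element, compounds with EC50 CoCl2 for 17 hours at 37 C. CCF4 substrate, 460nm/530nm emission ratio gave %Activity; AC50 from titration series.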
`COC(=O)C/C=C\[C@@H](C)[C@@H]1C=C[C@H](OC(C)=O)[C@H](COC(C)=O)O1`: the activation is 1.52% (inactive). To `CO[C@H]1COC(=O)[C@@H](C)COC(=O)[C@H](C)NC(=O)C/C=C\[C@H]1C` belongs -4.15% (inactive); to `Cc1cc2c(nc1C)CCCCN2C[C@H](O)CN1CCCc2nc(-c3ccc(Br)cc3)ccc21`, -0.373% (inactive).

Regarding `O=C1C=C[C@@H](O)[C@H]2[C@@H]3C(=O)N(C[C@@H]4CCCO4)C(=O)[C@@H]3CC[C@H]12`, the activation is -2.79% (inactive). For the compound `O=C(N/N=C1/C[C@@H](O)[C@@H](O)[C@@H]2[C@@H]3C(=O)N(c4cccc(Oc5ccccc5)c4)C(=O)[C@H]3CC[C@@H]12)OCc1ccccc1`, the activation is -0.0366% (inactive). Next, `CC(C)[C@@H](OCc1ccccc1)[C@H](C)/C=N\OC[C@@H](C)[C@H](OCc1ccccc1)C(C)C`: -1.89% (inactive); `CC(C)CO/N=C1/C[C@@H](O)[C@@H](O)[C@@H]2[C@@H]3C(=O)N(C4CCCCC4)C(=O)[C@H]3CC[C@H]12`: -3.43% (inactive); `CC(C)[C@@H](OCc1ccccc1)[C@H](C)/C=N\OC[C@@H](O)[C@@H]1O[C@@H]2OC(C)(C)O[C@@H]2[C@H]1O`: 7% (inactive).

For the compound `CSCC[C@@H]1NC(=O)C/C=C\[C@@H](C)COC(=O)[C@@H](C)COC1=O`, the activation was -8.61% (inactive). Next, `C[C@H](c1ccccc1)N1C(=O)[C@H]2[C@@H]3[C@H](O)[C@H](O)CC(=O)[C@H]3CC[C@H]2C1=O`: 0.807% (inactive); `c1ccc([C@H]2NCCc3c2[nH]c2ccccc32)cc1`: -22.5% (inactive).
